± gives the standard deviation of the averaged measurements.
Columns and labels:
MDA-MB-231 [1] = assay: cell viability relative to vehicle unstimulated control (fraction); higher = more viable cells; details: pre-treatment time: 18 h then 24 h IFNg/TNF
MDA-MB-231 [2] = assay: kynurenine production, fold change vs DMSO IFNg/TNF control; higher = more kynurenine produced (less inhibition); details: pre-treatment time: 18 h then 24 h IFNg/TNF
Outline: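 After trichloroacetic acid and p-dimethylaminobenzaldehyde treatment, supernatants were read at 492 nm, with 0–100 μM standards. These came from MDA-MB-231 cells (7 × 10^4/well, 96-well plates) pre-treated 18 h with natural products in 0.1% DMSO and then exposed 24 h to IFNγ (1 U/ml) and TNF (6.25 ng/ml) at 37°C. Values for kynurenine production are fold changes over same-plate cytokine-stimulated vehicle wells, averaged over duplicate plates in the first screening round.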
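For cell viability relative to vehicle unstimulated control in this document: viability of the cells left after supernatant collection, read with Deep Blue dye added for 4 h, as absorbance at 570 nm minus 600 nm.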

| SMILES | cell viability (MDA-MB-231 [1]) | kynurenine production (MDA-MB-231 [2]) |
| --- | --- | --- |
| CC(C)C1=C[C@H]2[C@@H](CC[C@]2(C)O)[C@](C)(O)CC1 [Alismoxide] (compound dose: 10 uM) | 1.01 ± 0.018 | 0.714 ± 0.17 |
| C=C[C@@]1(C)CC(=O)[C@]2(O)[C@@]3(C)[C@@H](O)CCC(C)(C)[C@@H]3[C@H](O)[C@H](OC(C)=O)[C@@]2(C)O1 [Forskolin] (compound dose: 10 uM) | 0.785 ± 0.079 | 1.37 ± 0.25 |
| CC(=O)OC(C)(C)CCC(=O)[C@](C)(O)[C@H]1[C@H](O)C[C@@]2(C)[C@@H]3CC=C4[C@@H](C[C@H](O)[C@@H](O)C4(C)C)[C@]3(C)C(=O)C[C@]12C [Cucurbitacin IIa] (compound dose: 10 uM) | 0.939 ± 0.036 | 0.778 ± 0.07 |
| C=C1C(=O)O[C@@H]2CC(C)=C([C@@H](C)CCCOC(C)=O)[C@@H](O)[C@H]12 [Inulicin] (compound dose: 10 uM) | 0.912 ± 0.096 | 1.16 ± 0.15 |
| C=CC(C)(O)CCC=C(C)CCC=C(C)C (mixture of isomers) [Nerolidol] (compound dose: 10 uM) | 1.01 ± 0.043 | 0.798 ± 0.2 |
| CC(=O)O[C@@H](C[C@@H](C)C1=C2C[C@H](O)[C@H]3[C@@]4(C)CCC(=O)C(C)(C)[C@@H]4CC[C@]3(C)[C@@]2(C)CC1=O)[C@H]1OC1(C)C [Alisol C 23-acetate] (compound dose: 10 uM) | 0.975 ± 0.008 | 0.989 ± 0.024 |
| C=C1C(=O)[C@]23[C@H](O)[C@H]1CC[C@H]2[C@@]12CO[C@]3(O)[C@@H](O)[C@@H]1C(C)(C)CC[C@@H]2O [Oridonin] (compound dose: 10 uM) | 0.917 ± 0.017 | 0.73 ± 0.054 |
| CC(=O)OCC1=COC(OC(C)=O)C2C(C)CCC12 (configuration not stated) [Teucrein] (compound dose: 10 uM) | 0.889 ± 0.026 | 0.842 ± 0.086 |
| C=C1CCC[C@]2(C)C[C@@H]3OC(=O)C(C)=C3C[C@@H]12 [Atractylenolide II] (compound dose: 10 uM) | 1.03 ± 0.018 | 1.06 ± 0.041 |
| C[C@@H]1O[C@@H](O[C@H]2[C@H](OC(=O)[C@]34CCC(C)(C)C[C@H]3C3=CC[C@@H]5[C@@]6(C)C[C@H](O)[C@H](O[C@@H]7O[C@H](CO)[C@@H](O)[C@H](O[C@@H]8O[C@H](CO)[C@@H](O)[C@H](O)[C@H]8O)[C@H]7O)C(CO)(CO)[C@@H]6CC[C@@]5(C)[C@]3(C)C[C@H]4O)OC[C@H](O)[C@@H]2O)[C@H](O)[C@H](O)[C@H]1O[C@@H]1OC[C@@H](O)[C@H](O[C@@H]2OC[C@](O)(CO)[C@H]2O)[C@H]1O [Platycodin D2] (compound dose: 10 uM) | 0.7561 ± 0.0061 | 0.301 ± 0.043 |
| C=C1CC[C@@H]2[C@](C)(CO)[C@H](O)CC[C@@]2(C)[C@@H]1/C=C/C1=CCOC1=O [14-Deoxy-11,12-didehydroandrographolide] (compound dose: 10 uM) | 0.857 ± 0.047 | 0.921 ± 0.095 |
| CC(=O)O[C@@]1(C)C[C@@H](O)[C@]2(O)C=CO[C@@H](O[C@@H]3O[C@H](CO)[C@@H](O)[C@H](O)[C@H]3O)[C@@H]21 [8-O-Acetylharpagide] (compound dose: 10 uM) | 0.9 ± 0.067 | 0.906 ± 0.076 |
| CC1=CC23C(=O)C(C=C4COC(C)(C)OC4C24OC(C)(C)OC14)C1C(CC3C)C1(C)C (configuration not stated) [Ingenol-3,4,5,20-diacetonide] (compound dose: 10 uM) | 1.09 ± 0.23 | 0.893 ± 0.14 |
| C=C(C)[C@@H]1CC[C@]2(C(=O)O[C@@H]3O[C@H](CO[C@@H]4O[C@H](CO)[C@@H](O[C@@H]5O[C@@H](C)[C@H](O)[C@@H](O)[C@H]5O)[C@H](O)[C@H]4O)[C@@H](O)[C@H](O)[C@H]3O)CC[C@]3(C)[C@H](CC[C@@H]4[C@@]5(C)CC[C@H](O[C@@H]6OC[C@H](O)[C@H](O)[C@H]6O[C@@H]6O[C@@H](C)[C@H](O)[C@@H](O)[C@H]6O)[C@@](C)(CO)[C@@H]5CC[C@]43C)[C@@H]12 [Pulchinenoside C] (compound dose: 10 uM) | 0.9971 ± 0.0034 | 1.03 ± 0.18 |
| O=C1O[C@H]2[C@@H]3OC(=O)c4cc(O)c(O)c(O)c4-c4c(O)c(O)c5oc(=O)c6c(c(O)c(O)c7oc(=O)c4c5c76)-c4c(cc(O)c(O)c4O)C(=O)OC[C@H]3OC(O)[C@@H]2OC(=O)c2cc(O)c(O)c(O)c2-c2c1cc(O)c(O)c2O (mixture of isomers) [Punicalagin] (compound dose: 10 uM) | 1.001 ± 0.0011 | 0.1 ± 0.0087 |
| COC(=O)C1=CC[C@@]23CC[C@@H]([C@@](C)(/C=C/C=C(\C)C(=O)O)OC2=O)[C@@]3(OC(C)=O)CC1 [Pseudolaric Acid B] (compound dose: 10 uM) | 0.898 ± 0.035 | 0.62 ± 0.24 |

| SMILES | cell viability (MDA-MB-231 [1]) | kynurenine production (MDA-MB-231 [2]) |
| --- | --- | --- |
| CN1CCC[C@H]1c1cccnc1 [(-)-nicotine] (compound dose: 10 uM) | 0.978 ± 0.08 | 1.04 ± 0.11 |
| CC(C)=CCCC1(C)CCC2(C)C3CCC4(C)C(C)C(=O)CCC4C3(C)CCC2(C)C1 (configuration not stated) [Shionone] (compound dose: 10 uM) | 1.02 ± 0.0034 | 0.776 ± 0.11 |
| CC(=O)OCC1=CO[C@@H](OC(=O)CC(C)C)[C@H]2C1=C[C@H](OC(=O)CC(C)(C)OC(C)=O)[C@]21CO1 [Acevaltrate] (compound dose: 10 uM) | 0.474 ± 0.047 | 0.171 ± 0.011 |
| CC(=O)c1c[nH]c2ccccc12 [3-acetylindol] (compound dose: 10 uM) | 0.955 ± 0.15 | 1.11 ± 0.14 |
| C=C1CC[C@@H]2[C@](C)(COC(=O)CCC(=O)O)[C@H](OC(=O)CCC(=O)O)CC[C@@]2(C)[C@@H]1/C=C/C1=CCOC1=O [Kalii Dehydrographolidi Succinas] (compound dose: 2 uM) | 1.08 ± 0.13 | 1.2675 ± 0.00049 |
| C[C@H](CC[C@@H](O[C@@H]1O[C@H](CO[C@@H]2O[C@H](CO)[C@@H](O)[C@H](O)[C@H]2O)[C@@H](O)[C@H](O)[C@H]1O[C@@H]1O[C@H](CO)[C@@H](O)[C@H](O)[C@H]1O)C(C)(C)O)[C@H]1CC[C@@]2(C)[C@@H]3CC=C4[C@@H](CC[C@H](O[C@@H]5O[C@H](CO)[C@@H](O)[C@H](O)[C@H]5O)C4(C)C)[C@]3(C)[C@H](O)C[C@]12C [Siamenoside I] (compound dose: 10 uM) | 1.14 ± 0.34 | 1.1 ± 0.063 |
| COc1ccc2cc1Oc1ccc(cc1)C[C@H]1c3cc(c(OC)cc3CCN1C)Oc1c(OC)c(OC)cc3c1[C@H](C2)N(C)CC3 [Tetrandrine] (compound dose: 10 uM) | 1.047 ± 0.0084 | 1.11 ± 0.024 |
| C=CC(=C)CCC=C(C)CCC=C(C)C [(E)-β-Farnesene] (compound dose: 10 uM) | 0.977 ± 0.015 | 0.723 ± 0.27 |
| CN1CCC[C@@H]1CC(=O)C[C@@H]1CCCN1C [Cuscohygrine] (compound dose: 10 uM) | 0.977 ± 0.14 | 0.962 ± 0.027 |
| O=C(O)/C=C/c1ccccc1O [O-coumaric acid] (compound dose: 10 uM) | 0.976 ± 0.097 | 0.9916 ± 0.006 |
| C=C1[C@H](OC(=O)/C=C(\C)CC)C[C@@H](C(C)C)[C@@H]2[C@@H]([C@@H](C)OC(C)=O)C(=O)C[C@@H]12 [Tussilagone] (compound dose: 10 uM) | 1.01 ± 0.034 | 1.0216 ± 0.00014 |
| C=C(C)[C@H]1CC=C(C)CC1 [(r)-(+)-limonene] (compound dose: 10 uM) | 0.986 ± 0.032 | 0.907 ± 0.04 |
| C=C1[C@@H]2CC[C@@H]3[C@](C2)(C(=O)[C@@H](O)[C@@H]2C(C)(C)[C@H]4CC(=O)[C@@]32CO4)[C@@H]1OC(C)=O [Maoecrystal A] (compound dose: 10 uM) | 0.9322 ± 0.0011 | 0.8659 ± 0.0031 |
| CC(C)=CCC[C@@](C)(O)[C@H]1CC[C@]2(C)[C@@H]1[C@H](O)C[C@@H]1[C@@]3(C)CC[C@H](O)C(C)(C)[C@@H]3CC[C@]12C [(20R)-Protopanaxadiol] (compound dose: 10 uM) | 0.9532 ± 0.0069 | 0.793 ± 0.14 |
| C[C@@]12C[C@@]3(O)O[C@@H](O1)[C@]1(COC(=O)c4ccccc4)[C@H]3C[C@@]12O[C@@H]1O[C@H](CO)[C@@H](O)[C@H](O)[C@H]1O [Paeoniflorin] (compound dose: 10 uM) | 1.03 ± 0.16 | 1.34 ± 0.27 |

Reference: the supplement of paper PMC13094657
